# ChEMBL document CHEMBL4513216, “Probing the Open Global Health Chemical Diversity Library for Multistage-Active Starting Points for Next-Generation Antimalarials” (ACS Infect Dis, 2020)
# The whole screen tested about 65,000 compounds, of which about 2,100 (3.2%) showed an effect of 50% or more. The median lay at about -52%. For the sample, strong results were picked, then their nearest neighbours and some compounds at random.
# System: Plasmodium falciparum
# Test: Screen against P. falciparum Asexual Blood Stage (ABS), at 5uM
# Assay type: functional, Dd2
# Conditions: tested at 5 uM
row,Compound,INHIBITION [%]
1,O=C(c1cscn1)N1CCN2C[C@H](OCc3cccnc3)C[C@H]2C1,-55.9
2,Cc1cn2c(n1)C(CNCC1=Cc3ccccc3OC1)CCC2 (stereo not drawn),79
3,COC[C@H]1CC[C@@H]2[C@@H](CCN2Cc2ccccn2)O1,-7.67
4,O=C(O)CN1CCC(F)(F)C2(CCN(c3ccccn3)C2)C1 (stereo not drawn),-77.3
5,CS(=O)(=O)NCc1cncc2c1CCN(CC1CCOC1)C2 (stereo not drawn),-80.3
6,Cc1cc(NCCc2c[nH]cn2)nc(-c2cccnc2)n1,-108.15
7,Cc1cccc(C)c1Nc1noc2c1CN(C(=O)c1ccn(C)n1)CC2,86.6
8,CC(O)CN1CCC(CNCc2cccc(Br)c2)CC1 (stereo not drawn),87.8
9,CC(=O)N(c1ccc(C)cc1)c1nc(CN2CCCC(C)C2)cs1 (stereo not drawn),83.2
10,Cc1cnn(CC(C)NCc2ccncc2)c1 (stereo not drawn),0.596
11,Cc1cc(NC2CC3(CCN(Cc4ncccc4F)C3)C2)ncn1 (stereo not drawn),-37.1
12,CCOCCN1CCO[C@H]2[C@H](OCc3ccccn3)CC[C@@H]21,-65.4
13,CCc1[nH]c(C2(N)CCCCC2)nc(=O)c1C,-30.6
14,O[C@]12CCNC[C@H]1CN(c1ccnc3ccccc13)CC2,92
15,O=C(c1cccnc1-n1cncn1)N1CCC(Nc2ccccc2)CC1,-86.3
16,O=C1NC[C@H]2CN(Cc3ccccn3)CCN12,-9.08
17,Cc1cc2n(n1)CC(CNC1CCN(Cc3ccccc3C)CC1)CN2 (stereo not drawn),71
18,CN1CCC(N(Cc2ccco2)S(=O)(=O)c2ccc(Br)cc2Cl)CC1,74.7
19,CC(C)Nc1nc2c(c(NC3CC3)n1)CCN(Cc1nccn1C)CC2,76.1
20,CCCOc1ccccc1C(N)CC(C)C (stereo not drawn),75.1
21,CC[C@@H]1N(Cc2ccncc2)CCC[C@]12CCC(=O)N2CCOC,-38
22,O=C(Cc1ccc(F)c(Br)c1)N1CCN(CCO)CC1,-1.34
23,CC(C)(C)n1ncc2c1NC(=O)CSC2c1ccc2c(c1)OCO2 (stereo not drawn),-138
24,Cn1cc(CNC2CC3(CCN(CC4CC4)CC3)c3ccccc32)cn1 (stereo not drawn),87.6
25,Cn1cc(N2C(=O)CC[C@@H]3[C@H]2CCN3Cc2ccncc2)cn1,-123
26,CS(=O)(=O)CCCNC1(c2ccc(Br)cc2)CCC1,78.5

row,Compound,INHIBITION [%]
1,CN1CCCC(c2cncc(C(=O)NCc3ccccc3Cl)n2)C1 (stereo not drawn),72.4
2,CN(CCCOc1ccccc1)C(=O)c1csc(-c2nnc[nH]2)n1,77.1
3,COCCN1C[C@H]2CCC[C@@H](CNc3ncccn3)[C@H]2C1,23.6
4,O=C(c1ccccc1)N1CCOC2CNCC[C@H]21 (stereo partly drawn),-28.1
5,Cc1cnc(N2C[C@H]3CCN(CC4CC4)C[C@@H]3C2)nc1,40.6
6,Cc1nccc([C@H]2C[C@@H]3CCN(Cc4ccco4)C[C@H]3O2)n1,-9.96
7,CN(C)c1ncc2c(n1)C1(CCN(Cc3cccnc3)C1)COC2 (stereo not drawn),-4.75
8,CC(C)N1CCO[C@H]2CN(C(=O)c3ccccn3)C[C@H]21,-46.1
9,COc1ccc(C(=O)C2CCCN(Cc3cccc(F)c3)C2)c(OC)c1 (stereo not drawn),23.9
10,CC(C)N1CCC2(CC1)CC(NCc1ccccn1)c1ccccc1O2 (stereo not drawn),70.7
11,Cc1cccc(S(=O)(=O)NCC(C)N2CCN(C)CC2)c1Cl (stereo not drawn),81.5
12,Cc1ccc(CC(=O)N2CCCN(Cc3nccn3C)CC2)cn1,-72.4
13,OCCN1CCC(CNCc2ccc(N3CCCCC3)cc2)CC1,91.9
14,c1cnc(N2CCC3(COCCN(CC4CCOCC4)C3)C2)nc1 (stereo not drawn),-26.6
15,FC(F)(F)c1ccccc1CCC1CCCN(Cc2cscn2)C1 (stereo not drawn),79.6
16,O=C1[C@H]2CN(Cc3cccs3)C[C@H]2CN1c1cncnc1,-85.7
17,O=C1NC2(CCNCC2)CC1c1ccccc1 (stereo not drawn),-129
18,Fc1cccc(CN2CCC3(CCN3c3ncccn3)C2)c1 (stereo not drawn),27.1
19,CN1CCN(C(=O)Cc2ccc(S(=O)(=O)C(F)F)cc2)CC1,-85.3
20,Cc1cc(CN2CC[C@H]3C[C@@H](C)O[C@@H]3C2)no1,-71.2
21,CN1CCN(c2ccc(NC(=O)c3cccs3)c(C(F)(F)F)c2)CC1,73.6
22,c1ccc(COC[C@H]2CCC[C@@]23CNCCO3)nc1,44.1
23,O=C(CSc1ccccn1)N1CCN(CCO)[C@@H]2CS(=O)(=O)C[C@@H]21,-35.4
24,COc1cccc(OC)c1CN1CC(=O)N(c2ccc(C)cc2)CC1C (stereo not drawn),75.2
25,Cn1ccnc1CN1CCCC(CCc2ccc(F)c(F)c2)C1 (stereo not drawn),74.5
26,CCc1ccc(CN2CC[C@@H]3NC(=O)CC[C@@H]32)o1,11.1

row,Compound,INHIBITION [%]
1,CCO[C@H]1CN(CC2CC2)[C@@H]2CCCO[C@H]12,-82.9
2,CCC(=O)NCC(=O)NC(Cc1ccccc1)c1sccc1C (stereo not drawn),85.5
3,Cc1ccc(C(CCNCCCN(C)C)C2CCOC(C)(C)C2)cc1 (stereo not drawn),83.6
4,CC(C)(C)CC(=O)N1C[C@H]2CCN[C@H]2C1,-36.7
5,COCCn1cncc1CN1CCC(C(C)=O)(c2ccccc2)CC1,-20.6
6,Cc1cc(C)c2cc(CNC3CCCCC3)c3nn(C)c(=O)n3c2c1,79.7
7,CCN1CCN(c2ccc(F)cc2C(C)NCc2ccccn2)CC1 (stereo not drawn),85.6
8,Brc1cccc(C2(CNCc3cc[nH]c3)CCOCC2)c1,83.1
9,CC(C)c1ncc(Cl)c(C(=O)N2CCCN3CCCC3C2)n1 (stereo not drawn),-79
10,O=C1NC[C@H]2CN(Cc3nccs3)CCN12,-41.7
11,Cc1noc(C)c1CN(C)C(=O)CN1CC(c2ccccc2)CC1=O (stereo not drawn),-83.2
12,N#Cc1ccc(CNCC2(c3ccccc3)CCOCC2)cc1,83
13,O=C(CCc1ccccc1)N1C[C@H]2CCN[C@H]2C1,-6.16
14,Cc1cnc(N2CCCC3(CCCN(C)C3)C2)nc1 (stereo not drawn),-9.73
15,Cc1ccc(Sc2ccc(CN3CCC4(CCCNC4=O)C3)o2)cc1 (stereo not drawn),73.1
16,CC(C)OCCN(C)CC(c1cccs1)N1CCOCC1 (stereo not drawn),79.9
17,c1ccc(O[C@@H]2CC[C@H]3[C@H]2OCCN3Cc2ccsc2)nc1,-77.6
18,CN1CCOC(CN(C(=O)CN2CCCC2=O)c2nccs2)C1 (stereo not drawn),-55.7
19,CC(C)c1nc(CN2CCN(C(=O)Cc3ccccc3Cl)CC2)no1,10.3
20,CC(C)=CCN1CCN(C(=O)COc2ccccc2)[C@H]2CS(=O)(=O)C[C@H]21,-73.8
21,c1ccn2c(C3CCCN(c4ncnc5c4CCNC5)C3)nnc2c1 (stereo not drawn),76.2
22,CCC(C)N(Cc1ccc(C)cc1)Cc1c[nH]c(C)n1 (stereo not drawn),77.5
23,COc1ccc2c(c1)C1(CCNCC1)CC2NC1CC1 (stereo not drawn),0.674
24,O=C(Cc1ccncc1)N1C[C@@H]2CC[C@H]1CN(Cc1cccnc1)C2,10.9
25,CN1CCN(c2ccccc2NC(=O)NCCc2ccccc2)CC1,83.9
26,Cc1ncccc1OCC(=O)N1CCN[C@H]2CS(=O)(=O)C[C@H]21,-151

row,Compound,INHIBITION [%]
1,CC[C@H]1CN2CC[C@H]1C[C@@H]2CNC(=O)Nc1cccc(C(F)(F)F)c1,-88.1
2,O=C(O)[C@]12CCCN(C3CCOC3)C[C@H]1CN(c1ncccn1)C2 (stereo partly drawn),-128
3,c1csc(CN2C[C@@H]3COC[C@]3(COCc3ccncc3)C2)c1,-42.6
4,O=C(c1ccc(-n2cccn2)nc1)N1CCC(c2ccc(O)cc2)CC1,75.1
5,O=C(Cn1ccc2c(Cl)cccc21)N1CCC2(CC1)OCCO2,-85.8
6,Cc1nc(N2C[C@H]3CNC[C@H]3C2)c2sccc2n1,-54.7
7,COc1ccc2ncn(Cc3ncc[nH]3)c(=O)c2c1,-84.2
8,CN1CCN(C(=O)c2cn(Cc3ccccc3)c3ncccc23)CC1,-70.4
9,COCCN1C[C@@H]2[C@@H](OC)CCN(C(=O)Cc3ccsc3)[C@@H]2C1,19.2
10,COCCN1CCO[C@@H]2CN(Cc3ccccn3)C[C@@H]2C1,-86.9
11,COc1ccc(CN2CCC3(CCCN(c4ncc(F)cn4)C3)C2)cc1 (stereo not drawn),87.1
12,NC1(C(=O)NCC2CCCN(Cc3ccccc3F)C2)CCCC1 (stereo not drawn),85.6
13,COc1cccc([C@@H]2CCN(Cc3c[nH]c(C)n3)C[C@H]2O)c1,-35.2
14,O=C(c1cn(Cc2ccccc2)c2ncccc12)N1CCOCC1,-68.2
15,CN(C)c1nccc(N2CCO[C@H]3CN(Cc4ccsc4)C[C@H]32)n1,69.7
16,O=C(NCc1ccccn1)[C@@H]1COC[C@H]2CNC[C@H]21,-8.97
17,CN(Cc1ccco1)[C@@H]1CN(Cc2ccsc2)C[C@@H]2CCCO[C@@H]21,76
18,O=C1N(c2ccsc2)CCC12CCCN(Cc1cccnc1)C2 (stereo not drawn),-28.4
19,CN1CCC2(CC1)CN(Cc1ccc(C3CCCCO3)o1)CCCN2C (stereo not drawn),81.1
20,CCN1CCNC(=O)C12CCN(C(=O)c1ccccn1)CC2,-86.3
21,Cc1ccc(N2CC[C@@H]3CN(Cc4cccc(C)n4)C[C@@H]3C2)nn1,-27.5
22,O[C@@H]1CCN(CC2CC2)[C@H]1Cc1ccccc1,63.2
23,CN1CCO[C@H]2CN(C(=O)c3ccoc3)C[C@H]21,-144
24,Cc1ccc(C)c(OCCNC(=O)[C@@H]2CCCCN2)c1,79.4
25,CN1CCN(Cc2cccnc2)Cc2cccnc21,-65.7
